This passage reports composite z-score and z-score results from PubChem BioAssay.

A short description of test [1]: binders of probe aFSTL3 on microarray, primary screen, stem cell growth factor project, biochemical, small-molecule microarray, fluorescence 635/667 (AID 1064).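 Also: measures binding of the biotinylated anti-FSTL3 antibody to printed compounds.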 The following applies: higher = more signal.
Test [2] can be described thus: binders from COS7 lysate, DM2A8 probe, primary screen, torsin A project, cell lysate, small-molecule microarray, fluorescence 635/667 (AID 1065). The following applies: higher = more signal, COS7 lysate expressing mutant human TOR1A.
Test [3] in a line: binders of probe aFGF2 on microarray, primary screen, stem cell growth factor project, biochemical, small-molecule microarray, fluorescence 635/667 (AID 1067).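 Also: measures binding of biotinylated aFGF2 protein to printed compounds on slides; z-score merges feature fluorescence and signal-to-noise across triplicate slides.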 Particulars: higher = more signal.
The nature of test [4]: binders of probe aFGF10 on microarray, primary screen, stem cell growth factor project, biochemical, small-molecule microarray, fluorescence 635/667 (AID 1071).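 Also: score merges 667 nm spot intensity and signal to noise from triplicate slides.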 Particulars: higher = more signal.
The target of test [5] is Neurogenic locus notch homolog protein 2 (Homo sapiens) (UniProt Q04721). Kind of test: Notch2 binders on small-molecule microarrays, primary screen, biochemical, small-molecule microarray, 635 nm fluorescence, stem cell growth factors (AID 1073). The following applies: Notch2 binding, higher = more signal.
Test [6] deals with Pro-neuregulin-1, membrane-bound isoform (Homo sapiens) (UniProt Q02297). The test can be described thus: NRG1 binders on small-molecule microarrays, primary screen, psychiatric disease protein project, biochemical, small-molecule microarray, fluorescence 635/667 (AID 1075).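 Also: score combines 667 nm spot fluorescence with signal to noise.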 The following applies: NRG1 binding, 635 nm fluorescence, higher = more signal.
Sequence of Pro-neuregulin-1, membrane-bound isoform (Homo sapiens) (Q02297 whole entry, looked up, the tested form may be a part, canonical isoform): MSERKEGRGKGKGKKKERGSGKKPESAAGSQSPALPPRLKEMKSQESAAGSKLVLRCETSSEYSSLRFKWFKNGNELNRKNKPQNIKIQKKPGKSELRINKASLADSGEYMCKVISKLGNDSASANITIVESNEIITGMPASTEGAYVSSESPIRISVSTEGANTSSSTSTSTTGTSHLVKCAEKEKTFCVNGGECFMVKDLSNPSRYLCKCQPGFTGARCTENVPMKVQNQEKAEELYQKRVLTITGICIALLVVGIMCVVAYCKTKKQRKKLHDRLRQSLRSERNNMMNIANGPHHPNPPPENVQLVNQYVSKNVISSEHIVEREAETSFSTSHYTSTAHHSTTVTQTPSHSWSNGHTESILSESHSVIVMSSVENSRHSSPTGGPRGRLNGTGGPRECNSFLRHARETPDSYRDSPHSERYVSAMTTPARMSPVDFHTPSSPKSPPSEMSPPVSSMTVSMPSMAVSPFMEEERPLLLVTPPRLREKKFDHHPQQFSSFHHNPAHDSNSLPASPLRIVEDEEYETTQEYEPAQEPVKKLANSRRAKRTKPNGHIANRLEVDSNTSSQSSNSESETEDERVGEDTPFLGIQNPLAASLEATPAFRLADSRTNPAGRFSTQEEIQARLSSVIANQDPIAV
Test [7] deals with Neuregulin-1 EGF-like domain. The test can be described thus: binders of neuregulin-1 EGF-like domain, primary screen, biochemical, small-molecule microarray, 635 nm fluorescence (AID 1081).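 Also: binding of the protein to compounds printed on small-molecule microarray slides.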 The following applies: small-molecule microarray binding, higher = more signal.
Test [8] in a line: FRG1 promoter luciferase signal modulators, primary screen, FRG1 inhibition for FSHD, cell-based, C2C12 myotubes, firefly/Renilla luciferase, luminescence (AID 1084). The following applies: higher = more signal, called active from +8 up or from −8 down.
Test [9] can be described thus: binders of probe aFST on microarray, primary screen, stem cell growth factor project, biochemical, small-molecule microarray, fluorescence 635/667 (AID 1086).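 Also: score merges 667 nm fluorescence with signal-to-noise of each printed compound spot.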 Particulars: higher = more signal.
A short description of test [10]: binders of probe aHhip on microarray, primary screen, stem cell growth factor project, biochemical, small-molecule microarray, fluorescence 635/667 (AID 1087).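 Also: score merges spot fluorescence at 667nm with spot signal to noise ratio.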 The following applies: higher = more signal.
Test [11] relates to PRMT1 (protein arginine N-methyltransferase 1). The test can be described thus: PRMT1 binders on small-molecule microarrays, primary screen, biochemical, small-molecule microarray, 635 nm fluorescence (AID 1088).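 Also: binding of Prmt1 protein to compounds spotted on small-molecule microarray slides.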 The following applies: small-molecule microarray binding, higher = more signal.
Test [12] in a line: yeast growth modulation, basal conditions, primary screen, YJM789 clinical isolate, OD600, 24 h (AID 1089).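 Also: growth of clinical yeast isolate S. cerevisiae YJM 789 seeded 1000 cells per well; test concentration not given here.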 The following applies: S. cerevisiae YJM789 growth, higher = more signal, called active from +8 up or from −8 down.
A short description of test [13]: fission yeast growth modulation, primary screen, strain 972, OD600, 24 h, no modulator (AID 1090).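 Also: basal condition with compound alone and no growth modifier present; test concentration not given here.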 Particulars: S. pombe 972 growth, higher = more signal, called active from +8 up or from −8 down.
Test [14] is described as follows: S. cerevisiae growth modulation with rapamycin, primary screen, strain BY4716, OD600, 96 h (AID 1091). Also: test concentration not given here. The following applies: higher = more signal, called active from +8 up or from −8 down.
For test [15], the target named is Torsin-1A-interacting protein 2 (Homo sapiens) (UniProt Q8NFQ8). Kind of test: LULL1 binders on small-molecule microarray, primary screen, cell lysate, human LULL1 lysate, 635/667 nm fluorescence (AID 1092).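 Also: probe is lysate of COS7 cells overexpressing human LULL1; score merges per-feature 667 nm fluorescence with signal-to-noise.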 The following applies: hLULL1 lysate binding, 635 nm fluorescence, higher = more signal.
Sequence of Torsin-1A-interacting protein 2 (Homo sapiens) (Q8NFQ8 whole entry, looked up): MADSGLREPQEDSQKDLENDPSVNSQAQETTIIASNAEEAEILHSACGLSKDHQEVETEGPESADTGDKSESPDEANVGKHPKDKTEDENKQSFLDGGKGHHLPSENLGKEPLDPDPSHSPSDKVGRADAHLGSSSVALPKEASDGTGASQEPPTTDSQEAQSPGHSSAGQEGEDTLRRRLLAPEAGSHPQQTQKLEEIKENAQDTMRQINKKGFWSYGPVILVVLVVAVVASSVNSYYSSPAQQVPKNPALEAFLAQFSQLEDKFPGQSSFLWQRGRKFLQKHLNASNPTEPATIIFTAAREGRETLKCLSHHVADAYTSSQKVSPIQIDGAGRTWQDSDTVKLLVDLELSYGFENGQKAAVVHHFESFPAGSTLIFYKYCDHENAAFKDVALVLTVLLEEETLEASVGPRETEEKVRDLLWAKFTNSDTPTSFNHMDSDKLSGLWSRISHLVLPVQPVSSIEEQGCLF
Test [16] in a line: E. coli growth modulation, two-sided OD650, primary screen, E. coli filamentation project, strain DRC41, 24 h (AID 1093).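 Also: MC1000 strain lacking acrAB efflux and sulA so SOS filamentation is blocked; test concentration not given here.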 The following applies: OD650, 24 h, higher = more signal, called active from +8 up or from −8 down.
The nature of test [17]: small-molecule microarray binders of probe aLefty2, primary screen, biochemical, biotinylated probe, 635/667 nm fluorescence (AID 1094).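 Also: score merges spot fluorescence near 667 nm with spot signal-to-noise ratio.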 The following applies: higher = more signal.
The subject of test [18] is Noggin (protein binding on small-molecule microarray). Kind of test: Noggin binders on small-molecule microarray, primary screen, biochemical, 635/667 nm fluorescence (AID 1095).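 Also: score merges 667 nm feature fluorescence with signal to noise over triplicate slides.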 Particulars: 635 nm fluorescence, higher = more signal.
Test [19] has as its target Neurogenic locus notch homolog protein 3 (Homo sapiens) (UniProt Q9UM47). The test can be described thus: NOTCH3 binders on small-molecule microarray, primary screen, biochemical, 635/667 nm fluorescence (AID 1096). Particulars: NOTCH3 binding, 635 nm fluorescence, higher = more signal.
Test [20] is described as follows: small-molecule microarray binders of probe aEGFR, primary screen, biochemical, biotinylated probe, 635/667 nm fluorescence (AID 1097).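 Also: probe is a biotinylated anti-EGFR antibody binding compounds printed on slides; score combines fluorescence near 667 nm and signal to noise of each spot.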 Particulars: higher = more signal.

Calls of active or inactive are those of the source.

Sequence of Neurogenic locus notch homolog protein 3 (Homo sapiens) (Q9UM47 whole entry, looked up): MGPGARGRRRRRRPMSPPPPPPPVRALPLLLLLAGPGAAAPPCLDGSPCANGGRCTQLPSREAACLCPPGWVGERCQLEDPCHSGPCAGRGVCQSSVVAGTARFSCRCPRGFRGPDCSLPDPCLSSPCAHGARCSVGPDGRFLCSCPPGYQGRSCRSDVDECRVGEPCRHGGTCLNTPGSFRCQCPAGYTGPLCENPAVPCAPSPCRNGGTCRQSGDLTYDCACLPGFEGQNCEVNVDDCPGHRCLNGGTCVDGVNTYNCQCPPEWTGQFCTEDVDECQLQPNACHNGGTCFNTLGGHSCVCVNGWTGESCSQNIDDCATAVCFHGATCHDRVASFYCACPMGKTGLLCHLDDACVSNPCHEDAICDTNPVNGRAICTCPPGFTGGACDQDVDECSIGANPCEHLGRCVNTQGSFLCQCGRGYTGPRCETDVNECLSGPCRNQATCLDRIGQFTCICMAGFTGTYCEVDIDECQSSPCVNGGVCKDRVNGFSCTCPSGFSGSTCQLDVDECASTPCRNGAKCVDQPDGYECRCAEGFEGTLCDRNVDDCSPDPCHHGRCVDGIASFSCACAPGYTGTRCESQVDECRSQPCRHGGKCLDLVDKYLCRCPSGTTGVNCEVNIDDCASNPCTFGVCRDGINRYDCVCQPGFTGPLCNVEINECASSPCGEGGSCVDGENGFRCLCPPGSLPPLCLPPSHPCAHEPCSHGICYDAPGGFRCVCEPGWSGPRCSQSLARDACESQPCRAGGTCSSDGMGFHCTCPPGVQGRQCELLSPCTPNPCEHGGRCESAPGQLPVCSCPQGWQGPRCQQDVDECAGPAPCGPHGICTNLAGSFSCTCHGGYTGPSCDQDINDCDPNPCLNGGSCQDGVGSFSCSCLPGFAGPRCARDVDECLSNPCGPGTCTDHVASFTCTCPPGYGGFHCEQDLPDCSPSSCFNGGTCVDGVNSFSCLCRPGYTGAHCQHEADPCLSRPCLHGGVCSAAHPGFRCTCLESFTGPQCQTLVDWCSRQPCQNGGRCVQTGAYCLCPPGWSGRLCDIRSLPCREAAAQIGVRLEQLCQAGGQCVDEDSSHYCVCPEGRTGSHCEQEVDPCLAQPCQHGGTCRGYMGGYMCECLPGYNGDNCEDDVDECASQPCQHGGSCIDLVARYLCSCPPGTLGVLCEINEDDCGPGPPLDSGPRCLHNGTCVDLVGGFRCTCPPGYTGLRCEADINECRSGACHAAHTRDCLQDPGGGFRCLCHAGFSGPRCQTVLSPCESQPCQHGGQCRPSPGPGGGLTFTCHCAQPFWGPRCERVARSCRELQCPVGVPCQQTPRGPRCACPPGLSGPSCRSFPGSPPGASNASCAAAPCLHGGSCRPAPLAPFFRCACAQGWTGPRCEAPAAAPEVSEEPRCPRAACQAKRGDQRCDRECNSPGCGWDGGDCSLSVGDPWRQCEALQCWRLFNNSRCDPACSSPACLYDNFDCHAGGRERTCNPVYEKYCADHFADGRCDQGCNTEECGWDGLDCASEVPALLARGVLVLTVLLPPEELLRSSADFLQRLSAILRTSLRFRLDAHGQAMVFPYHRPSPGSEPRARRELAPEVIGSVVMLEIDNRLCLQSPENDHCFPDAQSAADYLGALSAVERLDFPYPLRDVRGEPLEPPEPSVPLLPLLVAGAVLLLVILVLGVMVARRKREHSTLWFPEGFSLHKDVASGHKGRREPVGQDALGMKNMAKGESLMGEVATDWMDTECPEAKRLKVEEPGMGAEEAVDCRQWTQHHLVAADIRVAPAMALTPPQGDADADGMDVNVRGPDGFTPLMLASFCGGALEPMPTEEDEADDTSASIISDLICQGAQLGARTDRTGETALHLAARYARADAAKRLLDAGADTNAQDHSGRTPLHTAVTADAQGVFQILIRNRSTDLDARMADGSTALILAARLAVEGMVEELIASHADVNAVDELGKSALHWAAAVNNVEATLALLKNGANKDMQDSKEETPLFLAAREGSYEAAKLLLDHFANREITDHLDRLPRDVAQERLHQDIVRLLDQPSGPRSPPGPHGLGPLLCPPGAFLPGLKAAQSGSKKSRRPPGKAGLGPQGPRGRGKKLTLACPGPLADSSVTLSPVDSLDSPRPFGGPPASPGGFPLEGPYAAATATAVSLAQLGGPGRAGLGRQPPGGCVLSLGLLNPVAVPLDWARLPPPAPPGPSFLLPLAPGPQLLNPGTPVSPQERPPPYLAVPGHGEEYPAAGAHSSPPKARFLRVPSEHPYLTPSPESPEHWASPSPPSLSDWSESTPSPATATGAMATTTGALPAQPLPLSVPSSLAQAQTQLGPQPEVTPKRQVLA

Turning to `CC(C)CNC(=O)[C@@]1(C)c2ccccc2C(=O)N(Cc2ccccc2)[C@H]1c1ccc(CO)cc1`, the composite z-score in [1] was 1.69; in [2], -1.04; in test [3], -0.206; in test [4] it was -1.42; in test [5] it was -0.762; in [6] it was 0.839. The composite z-score is 0.614 in test [7]; 0.267 in [9]; -0.164 in test [10]; -0.579 in test [11]; 3.04 in [15]; 0.0397 in test [17]. The figures for the composite z-score in [18], in test [19] and in test [20] were -1.79, -0.643 and -0.285, respectively. Further, the z-score in test [8] was -1.26 (inactive); in [12], -1.79 (inactive); in [13], -0.849 (inactive); in [14], -0.879 (inactive); in test [16], -0.483 (inactive).

As for `C[N+](C)(C)CCCCNC(=O)[C@H]1C[C@H]2C(=O)NCC(=O)N2[C@H]1c1ccc(O)cc1`, the composite z-score in test [1] is -0.392; in test [2] it was 1.83; in [3] it was -0.0466; in test [4], 1.12; in test [5], 0.943; in test [6], 0.584. Moreover, the composite z-score was 1.38 in test [7]; 0.383 in [9]; -0.156 in test [10]; 1.46 in [11]; 1.84 in test [15]; 0.0823 in test [17]. Moreover, the composite z-score in [18] came to 2.01; in [19] it was 1.04; in [20] it was 0.154. Also, the z-score is 0.0635 (inactive) in test [8]; -0.826 (inactive) in test [12]; 0.0918 (inactive) in test [13]; -1.71 (inactive) in test [14]; 0.509 (inactive) in test [16].

For `COCCOC(=O)N1C(=O)[C@@]2(c3cc(C#CCC(C(=O)OC)C(=O)OC)ccc31)[C@H](c1ccc(OCCO)cc1)N1[C@H](c3ccccc3)[C@H](c3ccccc3)OC(=O)[C@H]1[C@@H]2C(N)=O`, the composite z-score in test [1] was -0.564; in test [2] it was -0.461; in test [3], -0.116; in test [4] it was 0.245; in test [5] it was 1.15; in [6] it was 0.928. For the same compound, the composite z-score worked out at 1.22 in test [7]; 0.78 in [9]; 0.35 in test [10]; 1.51 in [11]; 3.22 in test [15]; 0.011 in [17]. For the same compound, the composite z-score is 0.543 in test [18], 1.13 in test [19] and -0.0238 in test [20]. In addition, the z-score was -0.441 (inactive) in [8]; 1.47 (inactive) in [12]; 0.561 (inactive) in test [13]; 4.48 (inactive) in test [14]; 0.237 (inactive) in [16].

With `C#CCNS(=O)(=O)N(C)C`, the composite z-score was -0.49 in [1]; 0.0943 in [2]; -0.0291 in test [3]; 0.276 in test [4]; 0.707 in [5]; 0.174 in test [6]. Besides, the composite z-score was 0.774 in [7]; -0.136 in test [9]; 0.208 in [10]; 0.392 in [11]; 0.43 in [15]; -0.139 in test [17]. Also, the composite z-score in test [18] was 0.4; in test [19] it was 0.579; in test [20] it was -0.054. Further, the z-score in test [8] was -0.533 (inactive); in [12], 1.24 (inactive); in test [13], 0.783 (inactive); in [14], 0.689 (inactive); in test [16] it was 0.663 (inactive).

Regarding `O=c1c2ccc(Br)cc2nc(-c2ccccc2)n1Cc1cccc(O)c1`, the composite z-score is 0.255 in [1]; 2.81 in test [2]; -0.0774 in test [3]; 0.556 in test [4]; 0.701 in test [5]; 1.81 in test [6]. Moreover, the composite z-score was 1.12 in [7]; 0.831 in test [9]; -0.181 in test [10]; 0.529 in test [11]; 1.86 in test [15]; -0.0614 in [17]. Besides, the figures for the composite z-score in test [18], in test [19] and in test [20] were -0.0706, 0.343 and -0.0721, respectively. Also, the z-score was 4.59 (inactive) in test [8]; -1.52 (inactive) in [12]; -2.91 (inactive) in [13]; -0.511 (inactive) in test [14]; 1.38 (inactive) in test [16].
